PubChem BioAssay AID493008 (The Scripps Research Institute Molecular Screening Center, 2010)
Screen size: about 340,000 compounds; about 800 (0.24%) were called active. This is one part of a sample in which actives are shown more often than they occur. Unmarked numbers belong to inactive results.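 The calls were made as follows: active = activation above the mean over all tested compounds plus 3 SD (cut at about 30% in these data); inactive = the rest.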

Target: Troponin I, cardiac muscle (Homo sapiens) + Troponin T, cardiac muscle (Homo sapiens) + Troponin C, slow skeletal and cardiac muscles (Homo sapiens) (UniProt P19429+P45379+P63316)
Assay: calcium sensitizers of cardiac thin filaments – biochemical, IANBD-TnC fluorescence, EC20 calcium, primary screen (AID 493008);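 also: rise in fluorescence read as greater calcium sensitivity of cardiac thin filaments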
Settings: IANBD-labeled TnC RTF fluorescence at EC20 calcium; at 7.2 µM; hits give high values; 0% EC20 calcium, 100% full calcium

Which activation does the source give for `Cc1ccc(S(=O)(=O)n2cccc2CO)cc1` here?
The activation was 3.89%.

For `Cc1c(C)n2c(SCC(=O)NC3CCCC3)nnc2[nH]c1=O`, which activation is on record?
The activation was 0.28%.

With `CC1CCN(C(=O)Cn2nnnc2CN2CCOCC2)CC1` as the compound, how does the activation read?
The activation was -3.91%.

With `O=C(NC1CCCC1)C(c1ccco1)N(C(=O)c1csnn1)c1ccccc1` (centres undefined) as the compound, how does the activation read?
The activation was -5.15%.

How did the activation turn out when `CCc1ccc(CN(C)C(=O)CCc2nnc(-c3ccc(-c4ccccc4)cc3)o2)nc1` was run?
Its activation is -1.69%.

`O=C(CCS(=O)(=O)Cc1ccccc1F)NCCCN1CCCCC1` was tested. Which activation did it give?
The activation was 5.59%.

For `Cc1ccccc1OCCC(=O)OCC(=O)NC(C)c1ccccc1` (centres undefined), which activation is on record?
Its activation is 1.21%.

Which activation does the source give for `CC1=C(C(N)=O)C(c2ccc(Br)cc2)n2ncnc2N1` (centres undefined) here?
Its activation is -0.09%.

How did the activation turn out when `Cc1ccnc(N2CCN(C(=O)CSc3nc4ccccc4nc3N3CCCCC3)CC2)c1` was run?
The activation was 0.05%.

With `CCOC(=O)/C(C#N)=C/c1ccc(N2CCN(Cc3ccccc3)CC2)cc1` as the compound, how does the activation read?
Its activation is 42.2% (active).

For `CN(c1ccccc1)S(=O)(=O)c1ccc(NC(=O)COc2ccccc2)cc1`, which activation is on record?
The activation was 0.63%.

Which activation does the source give for `CC1(C)Cc2nc3sc4c(SCC(=O)NC(c5ccccc5)c5ccccc5)ncnc4c3cc2CO1` here?
Its activation is -4.73%.

Which activation does the source give for `CCn1cc(C(=O)N[C@@H](C)C(=O)NCCO)c(=O)c2cc3c(cc21)OCO3` here?
Its activation is 0.57%.

For `C[C@H](NC(=O)c1ccccc1Cl)C(=O)OCCOc1cccc(Cl)c1`, which activation is on record?
Its activation is 1.17%.

How did the activation turn out when `C=CCOc1ccc(/C=C2\SC(=S)N(CCC(=O)O)C2=O)cc1` was run?
Its activation is 1.79%.

`ClC1(Cl)CC1CSc1ncn[nH]1` (centres undefined) was tested. Which activation did it give?
Its activation is 2.22%.

Which activation does the source give for `O=C(Nc1cccc(F)c1)c1coc(=O)c(Br)c1` here?
Its activation is 2.96%.

For `O=C(/C=C(O)/C=C/c1ccc(O)cc1)/C=C/c1ccc(O)cc1`, which activation is on record?
Its activation is 40.2% (active).

`O=C(NC(Cc1c[nH]c2ccccc12)C(=O)N/N=C/c1ccc(Br)cc1)c1cccs1` (centres undefined) was tested. Which activation did it give?
Its activation is -5.25%.

Which activation does the source give for `COc1ccc(N2CC(C(=O)N[C@@H](C)C(=O)N3CCCCC3)CC2=O)cc1` (some centres undefined) here?
The activation was 2.39%.

How did the activation turn out when `C=CCn1c(SCC(=O)c2c(N)n(C)c(=O)n(C)c2=O)nc2sc(CC)cc2c1=O` was run?
Its activation is 1.89%.

With `O=C(CSc1ncccn1)N1CCCC1` as the compound, how does the activation read?
The activation was 4.22%.

With `CN1C(=O)c2cccc3c(N)ccc(c23)C1=O` as the compound, how does the activation read?
The activation was 1160% (active).

With `CC(C)CC(CCc1ccccc1)OS(N)(=O)=O` (centres undefined) as the compound, how does the activation read?
The activation was -4.63%.

How did the activation turn out when `CCCCCCc1cc2cc(-c3nnc(-c4ccccc4)o3)c(=O)oc2cc1O` was run?
The activation was 76.8% (active).

For `Cc1ccc(CS(=O)(=O)CCC(=O)NC2CC2)cc1`, which activation is on record?
The activation was -1.46%.

Which activation does the source give for `O=S(=O)(c1cccc(-c2cn3ccccc3n2)c1)N1CCCC1` here?
Its activation is -1.73%.

With `CCC1CCCCN1C(=O)Nc1cccc(NC(=O)N2CCCCC2CC)c1` (centres undefined) as the compound, how does the activation read?
Its activation is -3.65%.

With `C/C(=C/c1ccccc1)C(=O)N1CCN(c2ccccc2)CC1` as the compound, how does the activation read?
Its activation is 9.01%.

For `Cc1ccccc1NC(=O)CCNS(=O)(=O)c1ccc2[nH]c(=O)oc2c1`, which activation is on record?
Its activation is -6.99%.

How did the activation turn out when `Brc1ccc(C2=CC(c3ccco3)n3ncnc3N2)cc1` (centres undefined) was run?
The activation was 245% (active).

`C/C(N)=C(/C#N)C(=O)COC(=O)C1=NN(c2ccccc2)C(=O)CC1` was tested. Which activation did it give?
The activation was 1.28%.

For `COc1cc(C(=O)N2C(=O)c3cccc(N)c3C2=O)cc(OC)c1OC`, which activation is on record?
Its activation is -5.72%.

How did the activation turn out when `O=C(NC(=O)N1CCOCC1)c1ccccc1` was run?
Its activation is -4.59%.

How did the activation turn out when `CC1CCCN(CCCNC(=O)CN2C(=O)COc3ccc(S(=O)(=O)N4CCOCC4)cc32)C1` (centres undefined) was run?
Its activation is -3.28%.

Which activation does the source give for `Cc1ncoc1C(=O)NCCC(c1ccccc1)c1ccccc1` here?
The activation was 1.32%.

With `O=C(NNC1CC(=O)N(c2cccc(Cl)c2)C1=O)c1cccnc1` (centres undefined) as the compound, how does the activation read?
The activation was 3.38%.

Which activation does the source give for `COc1ccccc1C(=O)Nc1nc2nc(-c3ccccc3)cc(=O)n2[nH]1` here?
The activation was 5.39%.

How did the activation turn out when `Cc1[nH]c(N)nc(=S)c1CCCNc1ccccc1` was run?
Its activation is -2.1%.

`CN(C)C(CNC(=O)c1ccc(S(=O)(=O)NCc2ccco2)cc1)c1ccccc1` (centres undefined) was tested. Which activation did it give?
The activation was -0.95%.

How did the activation turn out when `CC1(C)OC(=O)C(=CSc2ccc(C(C)(C)C)cc2)C(=O)O1` was run?
The activation was -0.02%.

`CCCN(CCC)S(=O)(=O)c1ccc(C(=O)N2CC3CCC(CC3)C2)cc1` was tested. Which activation did it give?
The activation was -0.05%.

Which activation does the source give for `COc1ccccc1N(CC(=O)Nc1ccc(C)cc1Cl)S(=O)(=O)c1cccs1` here?
The activation was -7.85%.

For `Cn1c(=O)c(=O)n(C)c2cc(S(=O)(=O)NCCN3CCN(c4ccccc4F)CC3)ccc21`, which activation is on record?
The activation was -1%.

For `OC1CN=C2Sc3ccccc3N2C1` (centres undefined), which activation is on record?
Its activation is -0.74%.

`O=C(COC(=O)c1ccncc1)Nc1ccc2c(c1)OCO2` was tested. Which activation did it give?
The activation was -5.52%.

`O=C(CCN1C(=O)[C@@H]2Cc3ccccc3CN2C1=O)NCCc1ccccc1` was tested. Which activation did it give?
The activation was -2.53%.

For `CCOC(=O)CC(NC(=O)C1c2ccccc2Oc2ccccc21)c1ccc(C)cc1` (centres undefined), which activation is on record?
The activation was 4.5%.

Which activation does the source give for `O=C(OCCOc1ccccc1Cl)c1cc(S(=O)(=O)N2CCCCC2)ccc1N1CCOCC1` here?
Its activation is -4.46%.

With `CCOc1cc(-c2cc(-c3ccc(NC(C)=O)cc3)nc(N)c2C#N)ccc1O` as the compound, how does the activation read?
The activation was -2.6%.

With `COc1ccc(C(=O)COC(=O)C(O)c2ccccc2)c(OC)c1` (centres undefined) as the compound, how does the activation read?
Its activation is 3.19%.

How did the activation turn out when `C[n+]1ccc(/C=C/c2c[nH]c3ccccc23)cc1` was run?
The activation was 154% (active).

With `CC1(C)CN(c2ccc(-c3ccnc4ncnn34)cc2)C1=O` as the compound, how does the activation read?
The activation was 2.76%.

How did the activation turn out when `COc1ccc(N(C(=O)CNC(=O)c2ccco2)C(C(=O)NCC2CCCO2)c2ccccc2)cc1Cl` (centres undefined) was run?
Its activation is -5.45%.

Which activation does the source give for `Nc1ncnc2c1ncn2[C@@H]1O[C@H](CNS(=O)(=O)c2ccc(-c3ccno3)s2)[C@@H](O)[C@H]1O` here?
The activation was -2.32%.

`Cc1ccc(C(=O)N/C(=C/c2ccco2)C(=O)NCCc2c[nH]c3ccccc23)cc1C` was tested. Which activation did it give?
Its activation is -3.2%.

For `COc1ccc(OC)c(S(=O)(=O)Nc2cccc(-c3ccc4nncn4n3)c2)c1`, which activation is on record?
Its activation is -5.2%.

Which activation does the source give for `O=C(CCC(=O)N1CCCC1)Nc1ccc([N+](=O)[O-])cc1` here?
The activation was -1.36%.

`CC(C)OC(=O)C(C#N)c1nc2ccccc2nc1N1CCN(Cc2ccccc2)CC1` (centres undefined) was tested. Which activation did it give?
The activation was -2.43%.
